The supplement of paper PMC6555819

What follows are sequences tested on PPARg:RXRa 90nM:30nM, anti-RXR (NR concentration 90 nM, RXRa partner concentration 30 nM) (assay: PBM binding z-score (relative to random genomic background probes); higher = stronger binding; sequences stand for … in GC…GCGATTGACAGCGTAGAATGAAGG).
In short: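 Probes were double-stranded and carried 34-nt variable regions with direct-repeat seeds, single-nucleotide variants, half-site ablations and random human genomic background sequences, printed on custom Agilent 4×180K protein-binding microarrays. Arrays were incubated 1 h with ligand-free nuclear receptor dimers in PBS pH 7.4, 2% milk, 0.02% Triton X-100, 1 mM DTT, 0.2 mg/mL BSA and 0.4 mg/ml salmon testes DNA. Antibodies against each partner (one per run) detected binding, and scanned fluorescence was regression-normalized. Binding z-scores use the random background probes as reference.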

First: AATACAGGGTCACTAGGCCAGAGTGGGTACGAAT
Second: CCTCGGAGGACACCAGGAGGTCAGAGCTGCCAGA
The PBM binding z-score of the first is higher: 5.4 for the first, -0.278 for the second.

Compared with CGAACTAGGTCAAAGGATAGTGAAAGGCGACGTA, TAGCCTAGGTCAAGCGGGCCAGTATAGTGTCGGC is lower in PBM binding z-score: 8.35 for the first, 1.32 for the second.

Going from ATATGTAGGTTAGAGTCATTCAGAAAGTAGGGAA to CGAACTAGGTCACCAGGACAGTTAAGAGGTTGGA, the PBM binding z-score rises from 3.08 to 6.38.

Compared with ATTTGTAGGTTATCGGGTCATTCAGTTTGCGCAT, CGAACTAGGTCAATGGACAGTGAAAGGCGACGTA is higher in PBM binding z-score: 5.14 for the first, 5.61 for the second.

First: CGAACTAGGTCAAAGGACTGTGAAAGGCGACGTA
Second: CCTTCTGGGCCATTCAGAGGTCATTGATCATATG
The PBM binding z-score of the first is higher: 8.69 for the first, 2.05 for the second.

Compared with CGAACTAGGTCACCATGACAGTGAAGAGGTTGGA, CGAACTAGGTCACCAGGTCAGTGAAGAGGTTGGA is higher in PBM binding z-score: 6.23 for the first, 7.06 for the second.

First: GCTGCTAGGTCAGGATGGTCAGCTAACGGGTACG
Second: CGAACTAGGTCAAAGGACAGTGATAGGCGACGTA
The PBM binding z-score of the first is lower: 0.479 for the first, 9.35 for the second.

Going from CCTACTGGGCCATCAGGTGATTGATATCAACGTT to ATATGTATGTTAGGGTCATTCAGAAAGTAGGGAA, the PBM binding z-score rises from 1.27 to 3.4.

Going from CGTCCAAGGTCAATGCTAGGCCAGTGAAAGCATT to ATATGTTGGTTAGGGTCATTCAGAAAGTAGGGAA, the PBM binding z-score rises from 2.82 to 2.88.

Going from CGAGCTAGGTCAAAGGACAGTGAAAGGCGACGTA to GATACAGGGGCAAGGCCAGAGTACGCGTATTGAT, the PBM binding z-score falls from 5.95 to 0.23.

Compared with CGAACTAGGTCACCAAGACAGTGAAGAGGTTGGA, ATATGTAGGTTAGGGTCATTAAGAAAGTAGGGAA is lower in PBM binding z-score: 6.57 for the first, 6.14 for the second.

First: TTACCAAGGTGAAAGGTCGTTGAAGCACGCCTTG
Second: CGTCCGAGGTCAAAGGTCAGTGAAGAGATGACGG
The PBM binding z-score of the first is lower: 9.79 for the first, 11.5 for the second.

Going from AATACAGGATCACTAGGCCAGAGTAGGTACGAAT to ATATGTAGGTTAGGGTCATTCAAAAAGTAGGGAA, the PBM binding z-score rises from 0.869 to 6.73.

Going from CGTCTAAGGTCAAGGTCAGTGAAAGAGACTCGAA to CGAACTAAGTCATCCAGGACAGTGAATACATTGA, the PBM binding z-score falls from 5.94 to 0.237.

Going from CAAACTAGGTCACAGAGGTCAAACTCCGTGCGTA to CGTCCAAGGTCAGATAGGTCAGTGAATGCCGAGT, the PBM binding z-score falls from 8.85 to 1.9.

First: CAAACTAGGTCACGAAAGGTCAACGTCGAATGAC
Second: CCTACAGGGCCAAAGGTCATTGATTCCAATGCTC
The PBM binding z-score of the first is lower: 9.28 for the first, 9.99 for the second.

Going from CGAACTAGGTAACCAGGACAGTGAAGAGGTTGGA to GATACAAGGTCAGCTAGAGGCCAGAGTATGGAAA, the PBM binding z-score rises from 0.958 to 2.18.

Going from CCTACTGGGGCACGAAAGGTCATTGATTCAGTGA to GCATATAGGTAATTCAAGGTGAAAGTCCGATTGT, the PBM binding z-score falls from 4.75 to 0.865.

Going from ACTCGGAGGACAAATGTCAGAGCTACGCCAGTGA to TCTCGGAGGACACGAAAGGTCAGAACTCGACATC, the PBM binding z-score rises from 1.36 to 2.07.

TAGCATAGGTCATGCGGGCCAGTATAGTGTCGGC showed a PBM binding z-score of 3.18.
